Experimental findings from the supplement of paper PMC7366291 are described below.

Counter-ions that a name gives are not always drawn. ± gives the standard deviation or the standard deviation of the averaged measurements.

Details in all cases: 25 µM; exposure: 24-48 hpf
For test [1], the system named is Danio rerio Tg(wt1b:EGFP) embryo, pronephros. Kind of test: glomerular separation, fold change vs DMSO control; higher = glomeruli further apart (abnormal). The procedure, abridged:
(§1)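 Dechorionated Tg(wt1b:EGFP) zebrafish embryos were kept from 24 to 48 hpf at 28.5°C in HEPES-buffered E3 containing 0.003% PTU, 0.5% DMSO and 25 μM compound. The pronephroi were then imaged from the dorsal side in agarose-filled 96-well plates at 470 nm with 10 z-slices, and 16 reference points were placed by hand on maximum projections in Fiji so that a macro could calculate distances and angles. Values lying more than 2 SD from the mean of a feature were discarded. Every feature is given as a fold change against the mean of DMSO-treated embryos from the same day.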

Test [2] shares this test system. Kind of test: glomerular width (mean of left and right), fold change vs DMSO control; higher = wider glomerulus. The procedure, abridged: as §1
Test [3] has the same test system. The test is described as follows: fraction of imaged embryos annotated as normal kidney; higher = less nephrotoxic; extreme values may be limits of the assay. The procedure, abridged: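 Tricaine-anaesthetised Tg(wt1b:EGFP) zebrafish larvae were oriented dorsally in agarose-filled 96-well plates, and their pronephroi were recorded by widefield fluorescence at 470 nm in 10 z-slices. Before this, the dechorionated embryos had been exposed in 12-well plates to 25 μM compound in 0.5% DMSO and 5 mM HEPES-buffered E3 with 0.003% PTU, from 24 to 48 hpf at 28.5°C. Maximum projections were annotated manually for each embryo, and the read-out is the fraction per treatment classed as normal kidney.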

The test system is the same in test [4]. The test is described as follows: pronephric angle neck segment to proximal convoluted tubule (mean of left and right), fold change vs DMSO control; higher = larger pronephric angle. The procedure, abridged:
as §1

Compound `CNCCC(Oc1ccccc1OC)c1ccccc1` (stereo unspecified) [Nisoxetine hydrochloride] had a glomerular separation in test [1] of 0.972 ± 0.43. In test [2], this compound came in with a glomerular width of 0.94 ± 0.013. The “fraction of imaged embryos annotated as normal kidney” value (“fraction of imaged embryos annotated” for short) in test [3] was found to be 0.833. Further, in test [4], the “pronephric angle neck segment” value stood at 1.06 ± 0.022.

As to `Clc1ccccc1CN1CCc2sccc2C1` [Ticlopidine hydrochloride], the glomerular separation in test [1] came to 1.13 ± 0.49. In test [2], this compound registered a glomerular width of 1.09 ± 0.048. For the same compound, the “fraction of imaged embryos annotated” value in test [3] was determined as 0.833. In addition, in test [4], the “pronephric angle neck segment” value came to 1.008 ± 0.0084.

With `CN1CCC(=C2c3ccccc3CCc3cccnc32)CC1` [Azatadine maleate], the glomerular separation in test [1] amounted to 1.11 ± 0.32. The compound further returned a glomerular width in test [2] of 0.9513 ± 0.00027. Further, in test [3], the “fraction of imaged embryos annotated” value was 1. Also, in test [4], the “pronephric angle neck segment” value is 0.99 ± 0.037.

In the case of `c1ccc(CNc2ncnc3nc[nH]c23)cc1` [Aminopurine, 6-benzyl], in test [1], the glomerular separation is 1.17 ± 0.43. Moreover, the glomerular width in test [2] was found to be 1.01 ± 0.042. In test [3], the “fraction of imaged embryos annotated” value stood at 0.667. Moreover, in test [4], the “pronephric angle neck segment” value worked out at 1.02 ± 0.019.

Consider `CC(=O)OCC(=O)NCCCOc1cccc(CN2CCCCC2)c1` [Roxatidine Acetate hydrochloride], for which, in test [1], the glomerular separation worked out at 1.07 ± 0.37. For the same compound, in test [2], the glomerular width was found to be 1 ± 0.03. Moreover, in test [3], the “fraction of imaged embryos annotated” value stood at 0.667. Besides, the “pronephric angle neck segment” value in test [4] was 1.01 ± 0.06.

On to `COc1ccccc1Oc1c(NS(=O)(=O)c2ccc(C(C)(C)C)cc2)nc(-c2ncccn2)nc1OCCO` [Bosentan], for which, in test [1], the glomerular separation turned out to be 1.19 ± 0.5. In test [2], this compound registered a glomerular width of 1.02 ± 0.034. In test [3], the “fraction of imaged embryos annotated” value stood at 0.833. For the same compound, the “pronephric angle neck segment” value in test [4] was 1.03 ± 0.029.

In test [1], `O=c1[nH]c(=O)n([C@H]2C[C@H](O)[C@@H](CO)O2)cc1F` [Floxuridine] gave a glomerular separation of 0.88 ± 0.33. The compound also yielded a glomerular width in test [2] of 0.972 ± 0.015. Further, the “fraction of imaged embryos annotated” value in test [3] is 0.5. For the same compound, the “pronephric angle neck segment” value in test [4] amounted to 1.05 ± 0.016.

`NCCc1ccc(O)c(O)c1` [Dopamine hydrochloride] gave a glomerular separation in test [1] of 1.08 ± 0.44. Also, the glomerular width in test [2] was 1.05 ± 0.054. In addition, in test [3], the “fraction of imaged embryos annotated” value turned out to be 0.917. In addition, the “pronephric angle neck segment” value in test [4] came out at 1.011 ± 0.005.

The compound `Nc1nc(=O)c2nc(CNc3ccc(C(=O)N[C@@H](CCC(=O)O)C(=O)O)cc3)cnc2[nH]1` [Folic acid] yielded a glomerular separation in test [1] of 0.808 ± 0.29. For the same compound, in test [2], the glomerular width amounted to 0.941 ± 0.044. In test [3], the “fraction of imaged embryos annotated” value amounted to 0.636. Also, the “pronephric angle neck segment” value in test [4] was 1.04 ± 0.014.

In turn, `CNCC(O)c1ccc(OC(=O)C(C)(C)C)c(OC(=O)C(C)(C)C)c1` (stereo unspecified) [Dipivefrin hydrochloride] came in with a glomerular separation in test [1] of 0.794 ± 0.16. The compound also displayed a glomerular width in test [2] of 1.04 ± 0.036. The “fraction of imaged embryos annotated” value in test [3] worked out at 0.833. Moreover, the “pronephric angle neck segment” value in test [4] was found to be 1.03 ± 0.081.

`CC1(C)OC(=O)NC1=O` [Dimethadione]: the glomerular separation in test [1] worked out at 1.27 ± 0.36. This compound also registered a glomerular width in test [2] of 0.89 ± 0.031. Moreover, in test [3], the “fraction of imaged embryos annotated” value worked out at 0.667. In test [4], the “pronephric angle neck segment” value is 1.0483 ± 0.00042.

For the compound `C[C@@H](O[C@H]1OCCN(Cc2n[nH]c(=O)[nH]2)[C@H]1c1ccc(F)cc1)c1cc(C(F)(F)F)cc(C(F)(F)F)c1` [Aprepitant], the glomerular separation in test [1] is 0.995 ± 0.34. Further, the glomerular width in test [2] stood at 1.09 ± 0.076. Further, in test [3], the “fraction of imaged embryos annotated” value turned out to be 0.667. In addition, the “pronephric angle neck segment” value in test [4] was determined as 1.05 ± 0.059.

For the compound `CC(C)(C)NCC(O)COc1cccc2c1CC(O)C(O)C2` (stereo unspecified) [Nadolol], in test [1], the glomerular separation was found to be 0.664 ± 0.2. The compound also displayed a glomerular width in test [2] of 1.03 ± 0.12. Moreover, in test [3], the “fraction of imaged embryos annotated” value is 0.833. Also, in test [4], the “pronephric angle neck segment” value is 0.908 ± 0.02.

On to `CCOC(=O)O[C@]1(C(=O)COC(=O)CC)CC[C@H]2[C@@H]3CCC4=CC(=O)C=C[C@]4(C)[C@H]3[C@@H](O)C[C@@]21C` [Prednicarbate], for which the glomerular separation in test [1] stood at 1.89 ± 0.71. The compound also came in with a glomerular width in test [2] of 1.11 ± 0.066. In test [3], the “fraction of imaged embryos annotated” value stood at 0.417. Moreover, the “pronephric angle neck segment” value in test [4] is 1.03 ± 0.058.

In test [1], `CC(COc1ccccc1)NC(C)C(O)c1ccc(O)cc1` (stereo unspecified) [Isoxsuprine hydrochloride] returned a glomerular separation of 1.07 ± 0.26. Besides, the glomerular width in test [2] worked out at 1.08 ± 0.024. In addition, in test [3], the “fraction of imaged embryos annotated” value came out at 1. Moreover, in test [4], the “pronephric angle neck segment” value came out at 0.928 ± 0.029.

On to `CNCCCN1c2ccccc2CCc2ccccc21` [Desipramine hydrochloride], for which the glomerular separation in test [1] was determined as 0.966 ± 0.26. Moreover, in test [2], the glomerular width came out at 0.996 ± 0.032. In addition, the “fraction of imaged embryos annotated” value in test [3] turned out to be 0.833. Also, the “pronephric angle neck segment” value in test [4] amounted to 1 ± 0.047.

With `CCCCNC(=O)NS(=O)(=O)c1ccc(C)cc1` [Tolbutamide], the glomerular separation in test [1] amounted to 1.01 ± 0.53. In test [2], this compound came in with a glomerular width of 1.01 ± 0.014. Also, in test [3], the “fraction of imaged embryos annotated” value turned out to be 0.833. Moreover, the “pronephric angle neck segment” value in test [4] came out at 1.04 ± 0.023.

In turn, `O=C(O)c1ccccc1C(=O)Nc1ccc(S(=O)(=O)Nc2nccs2)cc1` [Phthalylsulfathiazole] registered a glomerular separation in test [1] of 0.926 ± 0.31. Further, the glomerular width in test [2] was determined as 1.02 ± 0.015. In test [3], the “fraction of imaged embryos annotated” value was 0.833. For the same compound, in test [4], the “pronephric angle neck segment” value came to 0.943 ± 0.071.

`CN1CCN(c2c(F)cc3c(=O)c(C(=O)O)cn(CCF)c3c2F)CC1` [Fleroxacin] registered a glomerular separation in test [1] of 0.566 ± 0.3. Also, in test [2], the glomerular width came out at 0.977 ± 0.049. For the same compound, the “fraction of imaged embryos annotated” value in test [3] was determined as 0.917. Further, the “pronephric angle neck segment” value in test [4] worked out at 1.049 ± 0.0028.

`O=C1c2ccccc2S(=O)(=O)N1CCCCN1CCN(c2ncccn2)CC1` [Ipsapirone] displayed a glomerular separation in test [1] of 1.28 ± 0.67. In addition, in test [2], the glomerular width was 0.908 ± 0.038. The “fraction of imaged embryos annotated” value in test [3] amounted to 0.917. Moreover, the “pronephric angle neck segment” value in test [4] is 1.054 ± 0.0035.

Take `COc1ccc(C(=O)c2ccccc2O)c(O)c1` [Dioxybenzone]: the glomerular separation in test [1] was 2.57 ± 1.9. In test [2], this compound showed a glomerular width of 0.84 ± 0.044. Also, the “fraction of imaged embryos annotated” value in test [3] was 0.417. The “pronephric angle neck segment” value in test [4] stood at 1.09 ± 0.018.

As to `CCN(CC)CCOc1ccc(C(=C(Cl)c2ccccc2)c2ccccc2)cc1` [Clomiphene citrate (Z,E)], the glomerular separation in test [1] is 1.1 ± 0.41. This compound showed a glomerular width in test [2] of 0.981 ± 0.019. In addition, the “fraction of imaged embryos annotated” value in test [3] is 0.75. For the same compound, in test [4], the “pronephric angle neck segment” value turned out to be 0.974 ± 0.053.

In turn, `CC12CC3CC(C)(C1)CC(N)(C3)C2` [Memantine Hydrochloride] came in with a glomerular separation in test [1] of 1 ± 0.34. Further, the glomerular width in test [2] came out at 1.05 ± 0.079. Moreover, the “fraction of imaged embryos annotated” value in test [3] was 0.917. Further, in test [4], the “pronephric angle neck segment” value worked out at 0.9526 ± 0.0081.

`CC/C(=C(\c1ccccc1)c1ccc(OCCN(C)C)cc1)c1ccccc1` [Tamoxifen citrate] returned a glomerular separation in test [1] of 0.968 ± 0.33. In test [2], the glomerular width is 0.977 ± 0.019. Further, the “fraction of imaged embryos annotated” value in test [3] is 0.833. The “pronephric angle neck segment” value in test [4] turned out to be 1.02 ± 0.045.

Compound `Cc1ncc(C[n+]2csc(CCO)c2C)c(N)n1` [Thiamine hydrochloride] gave a glomerular separation in test [1] of 0.951 ± 0.4. This compound also displayed a glomerular width in test [2] of 1.1 ± 0.036. Also, in test [3], the “fraction of imaged embryos annotated” value came out at 0.917. Further, the “pronephric angle neck segment” value in test [4] came out at 0.994 ± 0.025.

The compound `CC1(C)O[C@@H]2C[C@H]3[C@@H]4CCC5=CC(=O)C=C[C@]5(C)[C@H]4[C@@H](O)C[C@]3(C)[C@]2(C(=O)CO)O1` [Desonide] came in with a glomerular separation in test [1] of 1.63 ± 0.49. The glomerular width in test [2] was determined as 1.33 ± 0.024. Also, in test [3], the “fraction of imaged embryos annotated” value came out at 0.167. In addition, in test [4], the “pronephric angle neck segment” value amounted to 1.04 ± 0.13.

In turn, `CC(C)Cc1ccc([C@H](C)C(=O)O)cc1` [S-(+)-ibuprofen] displayed a glomerular separation in test [1] of 4.34 ± 2.3. The compound further displayed a glomerular width in test [2] of 0.59 ± 0.021. Besides, in test [3], the “fraction of imaged embryos annotated” value worked out at 0. In test [4], the “pronephric angle neck segment” value was determined as 1.61 ± 0.035.

`CN(C)/N=N/c1[nH]cnc1C(N)=O` [Dacarbazine] showed a glomerular separation in test [1] of 0.922 ± 0.21. In addition, in test [2], the glomerular width was found to be 0.991 ± 0.037. For the same compound, in test [3], the “fraction of imaged embryos annotated” value was 1. Further, the “pronephric angle neck segment” value in test [4] was 0.997 ± 0.06.

Regarding `CCn1cc(C(=O)O)c(=O)c2cc(F)c(N3CCNCC3)nc21` [Enoxacin], the glomerular separation in test [1] amounted to 0.719 ± 0.29. For the same compound, the glomerular width in test [2] was determined as 0.9596 ± 0.0034. Moreover, the “fraction of imaged embryos annotated” value in test [3] was found to be 0.727. Further, in test [4], the “pronephric angle neck segment” value was found to be 1.06 ± 0.017.
